Most compounds without a hit are left out; they make up all but 14% or so of the library.
Pf growth 96h = Primary qHTS for delayed death inhibitors of the malarial parasite plastid, 96 hour incubation | P. falciparum luciferase reporter growth, 96 h | Potency, µM (highest dose often 28.7 µM), hits mostly inhibitors | 6.9% of 320,000 active | AID 504834, 2011
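P. falciparum expressing integrated firefly luciferase grown in erythrocytes (2% hematocrit, 0.05% parasitemia final) with compounds for 96 hours at 37 C, 5% CO2. Growth inhibition read as loss of luminescence after adding luciferase detection reagent.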
HCMV antiviral = qHTS Assay for inhibitors of the human cytomegalovirus (HCMV); HFF cells, HCMV-luciferase reporter, 72 h; active compounds read low; activity change, negative = inhibition, % at 57.5 µM; 4.5% of 410,000 active; in the data active means activity change below about -60%; inconclusive means no clear call, values can overlap the other calls; inactive means above about -39%
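Luciferase read-out from HCMV-luciferase-infected HFFs (MOI 1 PFU/cell) 72 h post infection at 37C; compounds added after 16 h cell attachment; activity normalized between buffer-only basal and Salinomycin (10uM) inhibitor controls.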
Lassa entry inh = qHTS for Inhibitors of binding or entry into cells for Lassa Virus; Lassa virus pseudotype entry inhibition, cell reporter; Potency, µM (top dose mostly 37.9 µM), most hits filed as inhibitors; 1.2% of 300,000 active; AID 540256, 2011; calls by dose curve; tested in HEK293 cells; further: nearly all actives have a fitted effect of over 50% in size
HCV inh = qHTS Assay for Inhibitors of Hepatitis C Virus (HCV). Huh7.5.1 HCVcc-Cre infection, luciferase reporter, 44 h. Potency, µM (titrated, usually from 41.8 µM), usual class: inhibitors. 3.4% of 340,000 active. AID 651820, 2012
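Infectious HCVcc-Cre (~0.5 moi) was added to cells just after compound, with cells seeded 4 h earlier at 1,000 per well. Luciferase activity after 44 h culture reported infection; substrate was incubated 15 min at room temperature before reading.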
Pf growth 48h = Primary qHTS for delayed death inhibitors of the malarial parasite plastid, 48 hour incubation; 5.9% of 310,000 active; P. falciparum luciferase growth in erythrocytes, 48 h; Potency, µM (series often up to 28.7 µM), usual class: inhibitors
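Growth was read as firefly luciferase luminescence after a 48 h, 37 C, 5% CO2 exposure of compounds to reporter-bearing P. falciparum cultures (0.1% parasitemia, 2% hematocrit final) in Albumax-supplemented RPMI 1640.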
MARV entry inh = qHTS for inhibitors of binding or entry into cells for Marburg Virus; Marburg virus pseudotyped entry inhibition, cell reporter; Potency, µM (highest dose often 37.8 µM), hits mostly inhibitors; 1.8% of 300,000 active; AID 540276, 2011; calls by dose curve; tested in HEK293 cells
A number is an active result; n = inactive; u = inconclusive; x = not tested or not shown; [ ] = another dose, or the depositor's remark. Unless noted, the call rests on the fitted dose curve; in most records, active means well fitted inhibition curve with a large enough effect; inconclusive means small, poorly fitted or top-dose-only effect, or another doubt; inactive means no such curve, though single readings can be large or run the other way.

SMILES | Pf growth 96h | HCMV antiviral | Lassa entry inh | HCV inh | Pf growth 48h | MARV entry inh
CCOc1ccc(N(CC(=O)N2CCN(c3ccccc3OC)CC2)S(=O)(=O)c2ccc(C)cc2)cc1 | 12µM | n | n | u | u | u
O=C(COc1ccc(Cl)cc1Cl)Nc1ccccn1 | x | -79.6 | 0.517µM | u | n | u
COc1cc(C(=O)N2CCCCC2c2cc(C(=O)NCc3cccnc3)no2)cc(OC)c1C (centres undefined) | x | n | x | x | x | x
CC(C)[C@H](NC(=O)C1CCCC1)c1nc2ccccc2[nH]1 | n | n | u | n | n | u
CCC(=NCc1ccco1)c1c(O)n(-c2ccc(C)cc2)c(=O)[nH]c1=O | u | n | 0.58µM | n | n | u
O=S(=O)(NCc1nc2cccnc2n1Cc1ccc(F)cc1)c1ccc2c(c1)CCCC2 | x | n | n | x | x | x
c1ccc(-c2sc3ccccc3c2-c2ccc(OCCN3CCCCC3)cc2)cc1 | x | -63.7 | x | n | x | x
Cc1ccc(OCc2ccc(-c3ccccc3)cc2)c([N+](=O)[O-])n1 | n | -83 | n | u | n | n
COc1ccc(NC(=O)c2[nH]c(C)c(C(C)=O)c2C)cc1S(=O)(=O)Nc1ccc(Br)cc1 | u | n | u | 14µM | u | u
Nc1ncc(-c2nnnn2-c2ccc(Cl)cc2)c(-c2ccc(Cl)cc2)n1 | u | n | u | u | n | u
CN(C)S(=O)(=O)c1ccc(NC(=S)NC(=O)Cc2ccccc2)cc1 | u | -63 | n | n | n | n
Cc1nc(N2CCN(Cc3ccccc3)CC2)nc2c1C(=O)CC(C)C2 (centres undefined) | x | n | u | n | n | n
CCOC(=O)N1CCN(C(=O)c2ccc(Cl)c(NC(=O)c3cccs3)c2)CC1 | u | n | x | n | 10µM | x
CCN(C(=O)COC(=O)c1ccccc1Cc1ccccc1)c1c(N)n(Cc2ccccc2)c(=O)[nH]c1=O | x | n | x | n | x | x
COc1ccc(/C=C2\Sc3ccc(C(=O)N4CCOCC4)cc3N(C)C2=O)cc1 | u | n | x | n | n | x
C=CCn1c(-c2ccc(S(=O)(=O)N3CCOCC3)cc2)csc1=Nc1ccccc1 | 12µM | n | u | n | u | n
COCCCn1c(=O)c2sccc2n2c(CCCC(=O)N3CCN(c4ccccn4)CC3)nnc12 | n | n | x | n | u | x
Cc1ccc(S(=O)(=O)Nc2ccc(O)c(Sc3ncn[nH]3)c2)cc1 | n | n | n | n | n | n
CCOC(=O)CSc1nnc(NC(=O)c2cccc([N+](=O)[O-])c2)s1 | 12µM | n | n | n | n | n
CN(CC(=O)Nc1ccc(F)cc1)C(=O)Cn1nnc(-c2ccccc2)n1 | u | n | n | n | n | n
Cc1ccc(OCc2nc3ccccc3n2CCOc2ccc(Cl)cc2)cc1 | x | n | n | x | x | u
c1ccc(-c2ccc(CNC3CC3)cc2)cc1 | n | -80 | u | n | n | n
O=C(CSc1ccnc(=O)[nH]1)NCc1ccc(F)cc1 | x | n | n | x | x | x
COc1cccc(C2=CC(=O)C[C@H](c3ccc(Cl)cc3)C2)c1OC | n | n | x | u | u | x
C/C(=N\NC(=O)c1c[nH]c2ccccc12)c1ccc2c(c1)OCO2 | 5.9µM | n | x | n | u | x
SMILES | Pf growth 96h | HCMV antiviral | Lassa entry inh | HCV inh | Pf growth 48h | MARV entry inh
COc1cccc(CN2CCN(Cc3nc(-c4cccc(F)c4F)oc3C)CC2=O)c1 | u | n | n | u | 13µM | n
CC(NC(=O)CSc1nc2ccccc2n1C)c1ccccc1 (centres undefined) | n | n | n | n | n | u
CCC1=NN2C(=N)/C(=C\c3cccn3-c3ccc(Cl)cc3)C(=O)N=C2S1 | u | -81.1 | n | u | n | n
COc1ccccc1Nc1nc(-c2ccc(F)cc2)c2c(n1)-c1ccccc1OC2 | x | n | n | x | x | u
Nc1c(C(=O)Nc2ccccc2)c2nc3ccccc3nc2n1-c1ccc(O)cc1 | n | n | x | u | 13µM | x
CC(=O)N(/N=C/c1ccc([N+](=O)[O-])o1)c1nc2ccccc2c(=O)n1-c1ccccc1 | n | -63.7 | x | n | n | x
O=[N+]([O-])c1ccc(C2Nc3cccc4cccc(c34)N2)cc1 | 13µM | n | n | n | n | n
OCCC1CN(Cc2cccc3c2OCO3)CCN1Cc1ccccc1 (centres undefined) | u | n | n | n | n | u
Cc1cccc(CSc2ncc(Cl)c(C(=O)Nc3nc4ccc(F)cc4s3)n2)c1 | x | n | n | x | x | n

Screening data from PubChem.
